From the supplement of paper PMC10849652
The full data set covers some 8,800 targets. This sample favours those with a hit. About 0.5% of all pairs of compound and target were hits. Unmarked numbers belong to inactive results.

Columns and labels:
Test in all cases: log2 fold change, soluble protein after heating vs DMSO (PISA); higher = thermal stabilisation; K562 lysate, 10 uM; active = over 0.2 and 3.5 SD of the protein, either way, in both replicates (recomputed)
[1] = compound: CS(=O)(=O)CCNCc1ccc(-c2ccc3ncnc(Nc4ccc(OCc5cccc(F)c5)c(Cl)c4)c3c2)o1 [lapatinib]
Outline: (§1)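 Quantification was by TMTpro 16plex LC-MS/MS with equalised channel sums, applied to the supernatant after 21,000xg for 90 min. Samples were crude K562 extract at 1 mg/mL protein in PBS pH 7.4 with 1 mM MgCl2, treated with 10 μM compound for 30 min, heated for 3 min across 48°C-58°C, pooled and brought to 0.5% NP-40 at 4°C. Values are log-two fold changes in thermal stability relative to solvent controls, from duplicates.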

[2] = compound: CS(=O)(=O)N1CCN(Cc2cc3nc(-c4cccc5[nH]ncc45)nc(N4CCOCC4)c3s2)CC1 [pictilisib]
Outline: as §1

[3] = compound: C[C@@H](Oc1cc(-c2cnn(C3CCNCC3)c2)cnc1N)c1c(Cl)ccc(F)c1Cl [crizotinib]
Outline: as §1

[4] = compound: C[C@H](C1=CC=C(C=C1)C(=O)NC2=C3C=CNC3=NC=C2)N
Outline: as §1

[5] = compound: C[C@H](Nc1ncnc2nc[nH]c12)c1cc2cccc(Cl)c2c(=O)n1-c1ccccc1 [duvelisib]
Outline: as §1

[6] = compound: Cc1cc(Nc2cc(CN3CCOCC3)c3nc(C)c(Cc4ccc(Cl)cc4F)n3n2)n[nH]1 [gandotinib]
Outline: as §1

[7] = compound: Cc1cc(Nc2cc(N3CCN(C)CC3)nc(Sc3ccc(NC(=O)C4CC4)cc3)n2)n[nH]1 [tozasertib]
Outline: as §1

[8] = compound: Cc1ccc(-n2nc(C(C)(C)C)cc2NC(=O)Nc2ccc(OCCN3CCOCC3)c3ccccc23)cc1 [doramapimod]
Outline: as §1

[9] = compound: Cc1ccc(NC(=O)c2ccc(CN3CC[C@H](N(C)C)C3)c(C(F)(F)F)c2)cc1Nc1nccc(-c2cncnc2)n1 [bafetinib]
Outline: as §1

[10] = compound: Cc1cccc(CC(=O)N2CCc3c2ccc(-c2cn(C)c4ncnc(N)c24)c3F)n1
Outline: as §1

[11] = compound: Cc1cn(-c2cc(NC(=O)c3ccc(C)c(Nc4nccc(-c5cccnc5)n4)c3)cc(C(F)(F)F)c2)cn1 [nilotinib]
Outline: as §1

[12] = compound: Cc1nc(Nc2n[nH]c3c2CN(C(=O)N[C@H](CN(C)C)c2ccccc2)C3(C)C)c2sccc2n1
Outline: as §1

[13] = compound: Cc1nc(Nc2ncc(C(=O)Nc3c(C)cccc3Cl)s2)cc(N2CCN(CCO)CC2)n1 [dasatinib]
Outline: as §1

[14] = compound: Cc1ncc(-c2ccnc(Nc3ccc(S(C)(=O)=O)cc3)n2)n1C(C)C
Outline: as §1

[15] = compound: Cn1cc(-c2ccc3c(c2)CCN3C(=O)Cc2cccc(C(F)(F)F)c2)c2c(N)ncnc21
Outline: as §1

[16] = compound: Cn1cc(CNCC2CCN(c3ncc(C(=O)NO)cn3)CC2)c2ccccc21 [quisinostat]
Outline: as §1

[17] = compound: Cn1cncc1[C@@](N)(c1ccc(Cl)cc1)c1ccc2c(c1)c(-c1cccc(Cl)c1)cc(=O)n2C [tipifarnib]
Outline: as §1

[18] = compound: NC(=O)Nc1cc(-c2cccc(F)c2)sc1C(=O)N[C@H]1CCCNC1
Outline: as §1

[19] = compound: NC(=O)c1cnc(N[C@@H]2CCCC[C@@H]2N)nc1Nc1cccc(-n2nccn2)c1
Outline: as §1

[20] = compound: NC1(c2ccc(-c3nc4ccn5c(=O)[nH]nc5c4cc3-c3ccccc3)cc2)CCC1
Outline: as §1

Sequence of UniProt P15884 (P15884 whole entry, looked up): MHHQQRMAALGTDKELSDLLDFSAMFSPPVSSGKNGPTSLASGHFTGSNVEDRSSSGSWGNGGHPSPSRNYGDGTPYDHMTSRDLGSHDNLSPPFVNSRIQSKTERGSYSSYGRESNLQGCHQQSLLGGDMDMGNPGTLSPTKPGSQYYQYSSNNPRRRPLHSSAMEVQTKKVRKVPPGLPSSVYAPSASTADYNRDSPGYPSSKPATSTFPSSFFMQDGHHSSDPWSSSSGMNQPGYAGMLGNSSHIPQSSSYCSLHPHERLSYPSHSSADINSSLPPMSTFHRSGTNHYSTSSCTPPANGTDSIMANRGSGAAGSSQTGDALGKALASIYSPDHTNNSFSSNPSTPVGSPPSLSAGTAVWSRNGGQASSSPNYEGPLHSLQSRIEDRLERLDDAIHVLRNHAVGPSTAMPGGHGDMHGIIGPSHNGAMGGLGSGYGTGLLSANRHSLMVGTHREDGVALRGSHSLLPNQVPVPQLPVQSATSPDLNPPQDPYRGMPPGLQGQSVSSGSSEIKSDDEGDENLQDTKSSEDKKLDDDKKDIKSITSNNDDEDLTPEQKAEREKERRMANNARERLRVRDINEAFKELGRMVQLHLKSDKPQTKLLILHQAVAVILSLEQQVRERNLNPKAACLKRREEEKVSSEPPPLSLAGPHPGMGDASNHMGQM
Sequence of UniProt O43399 (O43399 whole entry, looked up): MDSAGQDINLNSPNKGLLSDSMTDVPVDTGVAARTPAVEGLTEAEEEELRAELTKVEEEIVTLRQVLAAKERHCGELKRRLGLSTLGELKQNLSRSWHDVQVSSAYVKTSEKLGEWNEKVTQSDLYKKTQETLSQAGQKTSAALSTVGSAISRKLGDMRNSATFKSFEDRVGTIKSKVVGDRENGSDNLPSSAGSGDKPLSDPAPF
Sequence of UniProt Q9H5L6 (Q9H5L6 whole entry, looked up): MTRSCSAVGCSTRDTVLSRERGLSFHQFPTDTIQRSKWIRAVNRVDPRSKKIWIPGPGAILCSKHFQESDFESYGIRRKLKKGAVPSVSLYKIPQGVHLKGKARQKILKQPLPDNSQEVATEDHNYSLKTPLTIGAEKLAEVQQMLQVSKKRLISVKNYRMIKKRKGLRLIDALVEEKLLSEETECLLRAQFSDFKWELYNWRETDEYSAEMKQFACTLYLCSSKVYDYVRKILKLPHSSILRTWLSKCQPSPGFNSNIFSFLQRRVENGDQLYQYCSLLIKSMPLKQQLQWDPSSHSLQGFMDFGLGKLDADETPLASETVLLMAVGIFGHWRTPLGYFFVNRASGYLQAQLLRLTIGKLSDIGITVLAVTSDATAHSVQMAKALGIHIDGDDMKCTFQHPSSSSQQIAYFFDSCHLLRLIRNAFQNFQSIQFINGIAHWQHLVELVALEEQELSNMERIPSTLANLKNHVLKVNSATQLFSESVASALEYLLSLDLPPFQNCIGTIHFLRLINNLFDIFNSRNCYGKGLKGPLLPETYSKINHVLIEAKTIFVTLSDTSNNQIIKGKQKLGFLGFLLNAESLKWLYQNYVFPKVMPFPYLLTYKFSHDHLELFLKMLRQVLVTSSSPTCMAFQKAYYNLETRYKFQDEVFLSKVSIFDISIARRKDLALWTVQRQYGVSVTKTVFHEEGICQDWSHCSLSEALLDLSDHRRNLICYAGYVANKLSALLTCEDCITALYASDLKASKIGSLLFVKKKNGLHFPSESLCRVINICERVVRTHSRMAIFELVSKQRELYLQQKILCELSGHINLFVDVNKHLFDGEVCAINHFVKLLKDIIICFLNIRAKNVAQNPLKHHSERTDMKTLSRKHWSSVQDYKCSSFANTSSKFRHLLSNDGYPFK
Sequence of UniProt Q96LJ8 (Q96LJ8 whole entry, looked up): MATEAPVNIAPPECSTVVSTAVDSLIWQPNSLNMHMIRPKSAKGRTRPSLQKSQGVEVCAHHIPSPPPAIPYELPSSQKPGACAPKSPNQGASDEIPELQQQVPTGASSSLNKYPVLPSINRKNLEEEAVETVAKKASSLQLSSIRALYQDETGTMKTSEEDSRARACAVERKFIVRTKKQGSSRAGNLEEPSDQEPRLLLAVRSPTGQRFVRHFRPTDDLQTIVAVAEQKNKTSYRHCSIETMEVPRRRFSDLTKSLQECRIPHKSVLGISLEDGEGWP
Sequence of UniProt P10646 (P10646 whole entry, looked up): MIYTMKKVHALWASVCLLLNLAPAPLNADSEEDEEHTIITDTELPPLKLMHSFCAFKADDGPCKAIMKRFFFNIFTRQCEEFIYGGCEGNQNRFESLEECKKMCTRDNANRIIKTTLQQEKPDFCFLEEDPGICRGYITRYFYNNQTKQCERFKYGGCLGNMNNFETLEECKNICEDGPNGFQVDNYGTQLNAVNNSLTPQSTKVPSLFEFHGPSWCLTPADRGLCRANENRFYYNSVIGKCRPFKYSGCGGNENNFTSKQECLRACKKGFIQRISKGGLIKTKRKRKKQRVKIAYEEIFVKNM
Sequence of UniProt Q9Y5Z9 (Q9Y5Z9 whole entry, looked up): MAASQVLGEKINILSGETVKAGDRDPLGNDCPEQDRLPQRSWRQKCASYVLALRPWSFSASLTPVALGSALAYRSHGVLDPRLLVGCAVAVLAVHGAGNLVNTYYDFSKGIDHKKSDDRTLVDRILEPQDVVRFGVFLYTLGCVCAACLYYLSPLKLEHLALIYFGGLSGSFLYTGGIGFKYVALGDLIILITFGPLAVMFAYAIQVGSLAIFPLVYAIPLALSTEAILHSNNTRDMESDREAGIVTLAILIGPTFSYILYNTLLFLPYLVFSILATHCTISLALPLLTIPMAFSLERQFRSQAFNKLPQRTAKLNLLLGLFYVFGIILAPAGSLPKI
Sequence of UniProt Q6ZT12 (Q6ZT12 whole entry, looked up): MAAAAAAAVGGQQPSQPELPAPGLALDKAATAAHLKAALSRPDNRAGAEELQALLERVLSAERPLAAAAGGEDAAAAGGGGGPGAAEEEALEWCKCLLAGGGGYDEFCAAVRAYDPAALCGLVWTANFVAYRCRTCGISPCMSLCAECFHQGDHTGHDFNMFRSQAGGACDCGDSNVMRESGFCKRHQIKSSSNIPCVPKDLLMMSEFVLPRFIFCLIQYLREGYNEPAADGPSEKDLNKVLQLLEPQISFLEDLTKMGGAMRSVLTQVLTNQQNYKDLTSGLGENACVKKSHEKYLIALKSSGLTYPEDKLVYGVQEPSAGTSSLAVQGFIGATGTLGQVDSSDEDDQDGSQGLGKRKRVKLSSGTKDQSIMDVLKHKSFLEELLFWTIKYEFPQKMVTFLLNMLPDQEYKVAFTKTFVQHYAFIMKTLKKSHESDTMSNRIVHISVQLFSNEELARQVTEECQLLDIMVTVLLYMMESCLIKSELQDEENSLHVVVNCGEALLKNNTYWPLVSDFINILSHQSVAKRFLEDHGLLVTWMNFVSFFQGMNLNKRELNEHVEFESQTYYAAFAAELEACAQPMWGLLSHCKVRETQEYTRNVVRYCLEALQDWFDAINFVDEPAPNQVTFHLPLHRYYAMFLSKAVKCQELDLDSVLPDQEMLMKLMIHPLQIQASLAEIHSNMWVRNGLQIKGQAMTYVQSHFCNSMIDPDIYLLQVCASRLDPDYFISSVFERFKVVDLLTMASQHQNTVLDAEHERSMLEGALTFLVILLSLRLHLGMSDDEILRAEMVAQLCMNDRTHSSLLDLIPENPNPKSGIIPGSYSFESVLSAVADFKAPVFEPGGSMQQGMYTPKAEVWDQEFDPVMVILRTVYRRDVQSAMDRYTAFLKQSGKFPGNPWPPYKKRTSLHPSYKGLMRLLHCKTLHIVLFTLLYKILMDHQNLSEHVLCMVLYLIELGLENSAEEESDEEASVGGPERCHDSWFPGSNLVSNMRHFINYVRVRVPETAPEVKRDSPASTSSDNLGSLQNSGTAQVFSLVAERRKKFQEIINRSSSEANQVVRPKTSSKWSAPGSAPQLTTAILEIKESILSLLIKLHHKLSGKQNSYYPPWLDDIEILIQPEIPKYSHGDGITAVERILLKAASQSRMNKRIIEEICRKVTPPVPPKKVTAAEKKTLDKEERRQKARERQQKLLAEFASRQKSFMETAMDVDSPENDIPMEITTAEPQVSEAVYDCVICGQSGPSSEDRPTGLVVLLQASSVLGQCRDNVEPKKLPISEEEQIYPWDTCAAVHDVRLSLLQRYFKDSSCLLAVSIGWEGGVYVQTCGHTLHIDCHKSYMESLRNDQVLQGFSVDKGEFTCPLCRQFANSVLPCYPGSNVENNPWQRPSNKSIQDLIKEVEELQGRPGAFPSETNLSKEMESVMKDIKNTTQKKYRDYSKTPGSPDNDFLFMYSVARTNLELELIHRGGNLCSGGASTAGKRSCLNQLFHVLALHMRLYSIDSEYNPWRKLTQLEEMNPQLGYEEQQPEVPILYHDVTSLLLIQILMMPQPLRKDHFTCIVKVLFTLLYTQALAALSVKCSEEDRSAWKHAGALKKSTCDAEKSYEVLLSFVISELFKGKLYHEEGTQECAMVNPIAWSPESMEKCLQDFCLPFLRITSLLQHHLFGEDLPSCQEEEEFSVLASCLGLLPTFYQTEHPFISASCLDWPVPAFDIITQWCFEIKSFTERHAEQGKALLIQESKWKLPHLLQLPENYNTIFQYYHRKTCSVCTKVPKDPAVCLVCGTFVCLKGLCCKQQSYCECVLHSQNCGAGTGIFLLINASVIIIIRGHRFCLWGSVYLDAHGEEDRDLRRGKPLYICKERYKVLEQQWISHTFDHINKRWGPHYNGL
Sequence of UniProt Q9H6P5 (Q9H6P5 whole entry, looked up): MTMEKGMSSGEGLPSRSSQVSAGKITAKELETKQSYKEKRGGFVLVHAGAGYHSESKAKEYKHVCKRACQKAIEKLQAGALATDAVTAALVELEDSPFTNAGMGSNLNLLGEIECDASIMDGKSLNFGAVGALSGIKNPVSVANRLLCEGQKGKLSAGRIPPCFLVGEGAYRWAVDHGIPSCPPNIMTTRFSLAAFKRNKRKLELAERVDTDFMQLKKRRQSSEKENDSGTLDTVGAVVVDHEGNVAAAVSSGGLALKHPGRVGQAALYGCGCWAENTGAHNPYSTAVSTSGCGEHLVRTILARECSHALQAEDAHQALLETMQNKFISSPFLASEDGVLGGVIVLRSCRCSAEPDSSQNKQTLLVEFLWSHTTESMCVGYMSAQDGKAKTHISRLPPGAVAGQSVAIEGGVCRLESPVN

Target	log2 fold change [1]	log2 fold change [2]	log2 fold change [3]	log2 fold change [4]	log2 fold change [5]	log2 fold change [6]	log2 fold change [7]	log2 fold change [8]	log2 fold change [9]	log2 fold change [10]	log2 fold change [11]	log2 fold change [12]	log2 fold change [13]	log2 fold change [14]	log2 fold change [15]	log2 fold change [16]	log2 fold change [17]	log2 fold change [18]	log2 fold change [19]	log2 fold change [20]
TPD52L2 isoform 7 (UniProt O43399)	0.039	0.003	0.095	-0.124	-0.022	0.222 (active)	0.043	0.03	0.139	0.057	0.022	0.019	0.056	0.042	-0.009	0.038	-0.012	-0.022	-0.039	0.049
TNIK (UniProt C9J338)	-0.042	-0.023	-0.075	-0.443 (active)	0.115	0.344	0.012	0.005	-0.258	0.344	–	–	-0.055	–	-0.043	-0.292	–	-0.043	0.015	-0.068
TBC1D20 isoform 3 (UniProt Q96BZ9)	-0.019	-0.12	-0.066	-0.087	0.021	-0.105	-0.017	-0.095	-0.303	0.025	–	–	0.027	–	-0.053	-0.021	–	0.067	-0.072	-0.006
TUBB4A (UniProt M0QYM7)	-0.009	-0.067	-0.176	-1.05 (active)	–	0.39	0.138	0.116	-0.516	0.42	-0.029	-0.009	–	0.039	–	-0.116	0.013	0.107	-0.048	0.126
UBIAD1 (UniProt Q9Y5Z9)	0.031	–	-0.048	0.036	-0.054	0	-0.024	-0.014	–	0.016	0.14	-0.014	0.117	0.125	-0.014	0.096	0.04	-0.019	-0.034	-0.027
TTC37 (UniProt Q6PGP7)	-0.157	-0.03	-0.202	–	0.096	–	–	0.069	-0.26	–	0.03	-0.001	-0.163	0.013	-0.085	-0.408 (active)	-0.012	0.065	0.005	-0.087
UBXN10 (UniProt Q96LJ8)	-0.041	0.006	0.02	-0.001	0.035	0.06	0.006	-0.003	-0.081	-0.065	–	–	-0.007	–	0.008	-0.028	–	0.035	0.078	0.014
TFPI (UniProt P10646)	-0.035	0.009	0.036	0.625 (active)	–	-0.202	-0.01	0.082	0.149	-0.301	-0.076	0.04	–	-0.035	–	-0.088	-0.025	-0.067	0.035	0.02
UBR3 isoform 4 (UniProt Q6ZT12)	-0.003	0.01	-0.092	-0.006	-0.003	-0.046	0.06	0.015	-0.042	0.05	0.003	-0.033	-0.026	-0.005	0.014	-0.069	-0.009	0.036	-0.032	-0.039
TASP1 (UniProt Q9H6P5)	0.009	-0.217	-0.086	–	0	–	-0.002	0.053	-0.235	–	-0.319	-0.062	-0.124	0.077	-0.003	-0.094	0.089	0.046	-0.053	-0.056
TCF20 (UniProt Q9UGU0)	-0.049	-0.034	0.019	0.011	0.094	0.108	–	-0.032	-0.001	-0.005	–	–	0.001	–	-0.057	0.193	–	-0.006	0.11	0.068
TBC1D8B (UniProt Q0IIM8)	0	-0.072	0.013	-0.229	0.007	0.176	-0.011	0.014	0.03	0.097	0.021	-0.035	0.01	0.015	-0.042	-0.061	0.036	0.034	-0.042	-0.034
TMEM14C (UniProt Q9P0S9)	0.123	0.162	-0.087	–	0.016	–	-0.099	0.002	-0.094	–	0.065	-0.089	0.031	0.13	0.029	-0.299	-0.017	0.029	-0.13	-0.07
TCF4 (UniProt P15884)	-0.212	–	0.128	0.039	0.039	-0.022	-0.044	-0.099	–	0	-0.004	-0.139	0.077	-0.057	0.01	0.161	-0.147	0.064	0.016	–
UBN1 (UniProt Q9NPG3)	-0.187	–	-0.042	-0.057	-0.092	0.215	0.069	-0.256	–	0.308	–	–	0.208	–	0.055	0.114	–	-0.053	0.001	–
THAP9 (UniProt Q9H5L6)	-0.035	-0.154	-0.203	-0.675 (active)	0.012	0.429	-0.045	0.009	-0.007	0.323	–	–	0.025	–	-0.032	-0.455	–	0.07	0.179	–
TFAP4 (UniProt Q01664)	-0.05	0.022	0.009	0.477 (active)	–	0.033	-0.05	0.017	-0.214	-0.217	0.18	0.155	–	0	–	0.006	-0.066	-0.036	-0.218	-0.001
